Nine molecules from paper PMC5540273 (PLoS ONE, 2017) can be followed below.

Among the test systems are TNNI3K; TRKB; TRPM6; TSSK1B; TSSK3; TTK; TXK; TYRO3; ULK1; ULK2; ULK3; VRK2; WEE1; WEE2.
Holding throughout (settings): concentration: 1 μM,replicates: in singlicate; n = 1
The next test deals with T1, TRKA.
T1 construct: gene NTRK1

The subject of another test is T2, TRKC.
T2 construct: gene NTRK3

In test [1] the test system is TYK2(JH1domain-catalytic).
In test [2] the test system is TYK2(JH2domain-pseudokinase).
The test system of the next test is T3, VEGFR2.
T3 construct: gene KDR

For a further test, the system named is T4, VPS34.
T4 construct: gene PIK3C3
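Also: KINOMEscan kinase panel screen.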

For the molecule `Cl.Cl.NC[C@H](CC1CCCCC1)NC(=O)c1cc(Br)c(-c2ccnc3[nH]ccc23)s1` [GSK1581427], the “%Inh” value with TNNI3K was determined as 0%; in the test on TRKA, 84%; with TRKB, 64%; with TRKC, 57%; in the test on TRPM6, 8%; in the test on TSSK1B it was 58%. In addition, the “%Inh” value is 3% in the test on TSSK3; 21% in the test with TTK; 1% in the test on TXK; 13% in test [1]; 5% in [2]; 0% in the test on TYRO3. Moreover, the “%Inh” value is 28% in the test with ULK1; 0% with ULK2; 10% in the test on ULK3; 7% in the test on VEGFR2; 0% with VPS34; 0% in the test with VRK2. The “%Inh” value was found to be 3% in the test with WEE1 and 10% in the test with WEE2.

With `C=CC(=O)Nc1cc2c(Nc3ccc(F)c(Cl)c3)ncnc2cc1OCCCN1CCOCC1` [GW781483], the “%Inh” value in the test on TNNI3K worked out at 0%; with TRKA, 47%; with TRKB, 4%; in the test on TRKC, 18%; in the test with TRPM6, 0%; with TSSK1B, 0%. Further, the “%Inh” value in the test on TSSK3 is recorded as 47%; in the test with TTK it was 0%; in the test with TXK, 82%; in [1], 25%; in [2], 21%; in the test on TYRO3, 29%. The “%Inh” value in the test with ULK1 is 0%; in the test on ULK2 it was 17%; in the test on ULK3, 14%; in the test on VEGFR2, 0%; with VPS34, 6%; with VRK2, 0%. Also, the “%Inh” value in the test with WEE1 stood at 0%; with WEE2, 20%.

Regarding `NC(=O)c1cc(-c2ccccc2)cc2c(C3CCNCC3)c[nH]c12` [GSK301362], the “%Inh” value in the test on TNNI3K came to 10%; in the test with TRKA, 51%; in the test on TRKB, 0%; in the test on TRKC, 4%; in the test with TRPM6 it was 33%; with TSSK1B it was 27%. Besides, the “%Inh” value is listed as 22% with TSSK3; 24% in the test on TTK; 0% with TXK; 69% in test [1]; 99.7% in test [2]; 1% with TYRO3. Moreover, the “%Inh” value in the test on ULK1 amounted to 23%; in the test on ULK2, 29%; in the test with ULK3, 18%; with VEGFR2, 0%; with VPS34, 0%; in the test with VRK2 it was 0%. The “%Inh” value in the test on WEE1 was 14%; with WEE2 it was 11%.

With `C[C@H]1Oc2cc(cnc2N)-c2c(nn(C)c2C#N)CN(C)C(=O)c2ccc(F)cc21`, the “%Inh” value with TNNI3K is recorded as 0%; in the test with TRKA it was 97.7%; with TRKB it was 93.4%; in the test on TRKC, 78%; in the test with TRPM6, 0%; with TSSK1B, 58%. Also, the “%Inh” value with TSSK3 is reported as 0%; with TTK it was 7%; in the test on TXK, 0%; in test [1], 0%; in test [2], 0%; in the test with TYRO3, 5%. For the same molecule, the “%Inh” value with ULK1 was 0%; in the test with ULK2, 0%; with ULK3 it was 0%; in the test on VEGFR2, 3%; in the test on VPS34, 0%; with VRK2, 42%. The “%Inh” value in the test with WEE1 is given as 0%; with WEE2, 16%.

Consider `CCN(CC)CCOc1ccc(Nc2ncc3cc(-c4c(Cl)cccc4Cl)c(=O)n(C)c3n2)cc1` [SB-601273], for which the “%Inh” value with TNNI3K is recorded as 100%; with TRKA, 100%; in the test on TRKB, 43%; in the test on TRKC, 92.9%; in the test with TRPM6, 48%; with TSSK1B, 56%. Moreover, the “%Inh” value in the test with TSSK3 worked out at 24%; with TTK it was 59%; with TXK, 99.5%; in [1] it was 96.7%; in test [2], 25%; in the test with TYRO3, 100%. The “%Inh” value in the test with ULK1 came to 92.4%; with ULK2, 95.2%; with ULK3, 59%; in the test on VEGFR2, 97.6%; with VPS34, 44%; in the test with VRK2, 46%. For the same molecule, the entries for the “%Inh” value in the test with WEE1 and with WEE2 were 99.9% and 99.7%, respectively.

For the molecule `O=C(NCCNc1ccnc(NCc2ccc(F)cc2)n1)c1cc2ccccc2s1` [GSK1379944], the “%Inh” value stood at 69% in the test with TNNI3K; 0% in the test on TRKA; 0% with TRKB; 22% in the test on TRKC; 1% in the test with TRPM6; 16% in the test on TSSK1B. Further, the “%Inh” value came out at 4% in the test with TSSK3; 0% with TTK; 11% in the test on TXK; 2% in [1]; 10% in test [2]; 4% with TYRO3. The “%Inh” value was 3% with ULK1; 0% in the test on ULK2; 0% with ULK3; 0% in the test with VEGFR2; 0% in the test with VPS34; 0% in the test on VRK2. In addition, the figures for the “%Inh” value in the test with WEE1 and in the test on WEE2 were 3% and 19%, respectively.

As to `Nc1nc(Nc2ccccc2)cc(-c2ccc3c(N)n[nH]c3c2)n1` [GSK2225749], the “%Inh” value is listed as 0% with TNNI3K; 30% in the test with TRKA; 0% with TRKB; 0% in the test with TRKC; 0% with TRPM6; 2% with TSSK1B. The “%Inh” value in the test on TSSK3 was 24%; in the test on TTK, 24%; in the test on TXK, 0%; in [1], 46%; in [2], 45%; with TYRO3, 0%. Moreover, the “%Inh” value in the test on ULK1 is 92.8%; in the test on ULK2, 62%; in the test on ULK3, 16%; with VEGFR2 it was 5%; with VPS34, 3%; with VRK2, 0%. Further, the “%Inh” value in the test with WEE1 and in the test with WEE2 was 0% in each case.

With `Cl.Oc1cc(-c2nc(-c3ccccc3)[nH]c2-c2ccncc2)ccc1Cl` [SB-386023], the “%Inh” value in the test with TNNI3K came to 14%; in the test with TRKA, 19%; with TRKB, 6%; in the test with TRKC, 12%; in the test on TRPM6, 23%; in the test with TSSK1B it was 0%. The “%Inh” value in the test with TSSK3 was found to be 0%; in the test on TTK, 29%; in the test on TXK, 42%; in test [1] it was 0%; in [2], 0%; in the test on TYRO3, 58%. Also, the “%Inh” value is listed as 7% in the test on ULK1; 25% with ULK2; 25% in the test on ULK3; 20% with VEGFR2; 14% in the test on VPS34; 0% in the test on VRK2. The “%Inh” value in the test on WEE1 came to 0%; in the test on WEE2, 11%.

For the molecule `Cc1cc2cn[nH]c2cc1-c1cccc2c(N)c(C(N)=O)nnc12`, the “%Inh” value in the test with TNNI3K is listed as 0%; in the test on TRKA, 51%; in the test with TRKB it was 66%; with TRKC, 54%; with TRPM6, 75%; with TSSK1B it was 0%. The “%Inh” value in the test with TSSK3 turned out to be 28%; in the test on TTK, 34%; in the test with TXK, 95.4%; in [1], 71%; in test [2], 65%; in the test with TYRO3, 15%. Further, the “%Inh” value in the test on ULK1 worked out at 28%; in the test on ULK2, 30%; in the test with ULK3 it was 50%; in the test with VEGFR2 it was 13%; with VPS34, 19%; with VRK2 it was 21%. In addition, the “%Inh” value in the test with WEE1 is 12%; in the test on WEE2 it was 29%.
